According to PubChem BioAssay (EPA / NIEHS):
Results filed as inconclusive are left out. The source made the active and inactive calls. Rule for the calls: active = hit-call score of the fitted dose curve at least 0.9, where 1 is the maximum; inconclusive = response in the unintended direction; inactive = score below 0.9. Peptide text beside a SMILES is read from it.

Assays:
[1] = target: human Retinoic Acid Receptor beta (RARb), RARB (gene 5915) (UniProt P10826); assay: ATG_RARb_TRANS: Attagene TRANS-FACTORIAL HepG2 Assay for human Retinoic Acid Receptor beta (AID 2283004)
human Retinoic Acid Receptor beta (RARb), RARB (gene 5915), sequence (P10826 whole entry, looked up, the tested form may be a part): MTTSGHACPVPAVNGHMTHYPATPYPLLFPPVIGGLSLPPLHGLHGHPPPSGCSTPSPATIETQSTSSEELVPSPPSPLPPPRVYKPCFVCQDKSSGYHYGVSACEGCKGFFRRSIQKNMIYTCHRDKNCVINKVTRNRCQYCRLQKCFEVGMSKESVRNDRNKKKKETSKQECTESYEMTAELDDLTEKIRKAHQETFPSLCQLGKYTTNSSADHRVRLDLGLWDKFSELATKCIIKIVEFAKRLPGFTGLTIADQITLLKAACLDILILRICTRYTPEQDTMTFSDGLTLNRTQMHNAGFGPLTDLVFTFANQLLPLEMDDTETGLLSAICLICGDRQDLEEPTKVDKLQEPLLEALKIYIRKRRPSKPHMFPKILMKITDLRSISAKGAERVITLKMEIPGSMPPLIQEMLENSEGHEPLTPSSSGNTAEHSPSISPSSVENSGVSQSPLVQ
Procedure, shortened: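 HepG2 cells transiently transfected with multiplexed GAL4-UAS reporter units expressing chimeric NR–Gal4 fusions; 24 h compound exposure. Reporter mRNA quantified by RT-PCR, 6-FAM labelling, HpaI digestion and capillary electrophoresis; gain-of-signal fitted against DMSO baseline.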

[2] = target: human Peroxisome Proliferator-activated Receptor delta (PPARd), PPARD (gene 5467) (UniProt Q03181); assay: ATG_PPARd_TRANS: Attagene TRANS-FACTORIAL HepG2 Assay for human Peroxisome Proliferator-activated Receptor delta (PPARd) (AID 2283002)
human Peroxisome Proliferator-activated Receptor delta (PPARd), PPARD (gene 5467), sequence (Q03181 whole entry, looked up): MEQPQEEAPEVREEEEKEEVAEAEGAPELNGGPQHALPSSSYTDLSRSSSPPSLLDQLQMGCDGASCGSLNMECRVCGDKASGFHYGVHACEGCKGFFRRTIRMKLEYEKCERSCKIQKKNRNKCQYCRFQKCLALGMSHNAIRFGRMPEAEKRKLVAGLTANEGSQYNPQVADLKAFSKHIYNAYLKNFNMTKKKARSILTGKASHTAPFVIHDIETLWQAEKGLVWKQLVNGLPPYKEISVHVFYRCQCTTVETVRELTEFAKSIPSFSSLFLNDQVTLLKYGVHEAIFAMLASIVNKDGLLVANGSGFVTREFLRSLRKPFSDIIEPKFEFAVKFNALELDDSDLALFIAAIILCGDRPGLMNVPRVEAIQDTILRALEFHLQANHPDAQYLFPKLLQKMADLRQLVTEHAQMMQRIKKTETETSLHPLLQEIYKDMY
Procedure, shortened: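 Cell-based TRANS reporter: HepG2, transient MRTU transfection, 24 h exposure. Readout = reporter mRNA (RT-PCR/CE, 6-FAM). Gain-of-signal fit vs DMSO control.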

[3] = target: Nuclear receptor subfamily 1 group I member 2 (Homo sapiens) (UniProt O75469); assay: ATG_PXR_TRANS: Attagene TRANS-FACTORIAL HepG2 Assay for human Pregnane X Receptor (PXR) (AID 2283008)
Nuclear receptor subfamily 1 group I member 2 (Homo sapiens), sequence (O75469 whole entry, looked up, the tested form may be a part): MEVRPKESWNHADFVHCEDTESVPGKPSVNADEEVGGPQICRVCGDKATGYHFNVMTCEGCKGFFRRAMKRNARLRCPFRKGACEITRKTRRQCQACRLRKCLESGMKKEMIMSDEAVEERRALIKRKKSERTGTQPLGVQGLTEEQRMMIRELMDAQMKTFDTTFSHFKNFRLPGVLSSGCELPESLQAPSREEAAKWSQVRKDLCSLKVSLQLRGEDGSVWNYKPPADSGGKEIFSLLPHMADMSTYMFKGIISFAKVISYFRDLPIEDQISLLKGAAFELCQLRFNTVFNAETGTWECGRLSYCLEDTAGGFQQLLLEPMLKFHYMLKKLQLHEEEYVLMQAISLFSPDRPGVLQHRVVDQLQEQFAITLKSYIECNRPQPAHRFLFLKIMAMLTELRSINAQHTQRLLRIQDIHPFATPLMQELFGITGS
Procedure, shortened: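 Read-out is fluorescence of labelled reporter cDNA fragments separated by capillary electrophoresis after RT-PCR and HpaI digestion. Source: HepG2 cells carrying PXR-GAL4/UAS reporter constructs, treated 24 h; activity fitted upward relative to DMSO.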

[4] = target: Retinoic acid receptor alpha (Homo sapiens) (UniProt P10276); assay: ATG_RARa_TRANS: Attagene TRANS-FACTORIAL HepG2 Assay for human Retinoic Acid Receptor alpha (RARa) (AID 2283005)
Retinoic acid receptor alpha (Homo sapiens), sequence (P10276 whole entry, looked up, the tested form may be a part): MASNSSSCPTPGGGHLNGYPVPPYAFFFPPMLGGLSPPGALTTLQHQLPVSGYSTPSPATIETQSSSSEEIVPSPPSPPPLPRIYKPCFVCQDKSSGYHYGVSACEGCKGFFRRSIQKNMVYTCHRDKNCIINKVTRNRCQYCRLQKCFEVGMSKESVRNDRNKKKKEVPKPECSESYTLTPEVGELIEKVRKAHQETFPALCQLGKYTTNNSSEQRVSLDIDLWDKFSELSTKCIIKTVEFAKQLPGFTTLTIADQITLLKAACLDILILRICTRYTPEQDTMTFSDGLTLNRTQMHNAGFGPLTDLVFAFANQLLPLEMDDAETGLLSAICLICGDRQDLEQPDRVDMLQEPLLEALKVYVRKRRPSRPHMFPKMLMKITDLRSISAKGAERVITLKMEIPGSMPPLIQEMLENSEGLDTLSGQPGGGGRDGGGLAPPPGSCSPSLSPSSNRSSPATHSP
Procedure, shortened: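 Reporter transcripts, measured by RT-PCR with fluorescent labeling and capillary electrophoresis after 24 h dosing, reflect activity of an exogenous human RARa–GAL4 fusion in transiently transfected HepG2. Fitted for increase relative to DMSO.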

[5] = target: Peroxisome proliferator-activated receptor gamma (Homo sapiens) (UniProt P37231); assay: ATG_PPARg_TRANS: Attagene TRANS-FACTORIAL HepG2 Assay for human Peroxisome Proliferator-activated Receptor-gamma (PPARg) (AID 2283007)
Peroxisome proliferator-activated receptor gamma (Homo sapiens), sequence (P37231 whole entry, looked up): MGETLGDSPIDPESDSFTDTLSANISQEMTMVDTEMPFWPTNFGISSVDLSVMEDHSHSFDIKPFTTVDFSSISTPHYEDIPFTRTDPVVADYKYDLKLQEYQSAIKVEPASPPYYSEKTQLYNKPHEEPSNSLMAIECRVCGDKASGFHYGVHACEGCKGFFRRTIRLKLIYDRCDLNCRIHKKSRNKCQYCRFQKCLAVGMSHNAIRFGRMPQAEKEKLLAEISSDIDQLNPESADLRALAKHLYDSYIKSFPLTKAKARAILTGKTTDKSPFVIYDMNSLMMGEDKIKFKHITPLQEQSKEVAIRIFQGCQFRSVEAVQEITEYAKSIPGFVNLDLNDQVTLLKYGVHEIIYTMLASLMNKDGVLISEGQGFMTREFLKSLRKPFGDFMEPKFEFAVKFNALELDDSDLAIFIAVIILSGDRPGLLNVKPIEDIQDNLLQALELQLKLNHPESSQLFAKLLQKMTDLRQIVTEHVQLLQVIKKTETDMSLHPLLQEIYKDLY
Procedure, shortened: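 Human hepatoma HepG2, transient MRTU transfection, 24 h treatment. mRNA reporter signal by RT-PCR plus capillary electrophoresis, fluorescence detection; fitted for increase over DMSO negative control.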

[6] = target: human Retinoic Acid Receptor gamma (RARg), RARG (gene 5916) (UniProt P13631); assay: ATG_RARg_TRANS: Attagene TRANS-FACTORIAL HepG2 Assay for human Retinoic Acid Receptor gamma (RARg) (AID 2283009)
human Retinoic Acid Receptor gamma (RARg), RARG (gene 5916), sequence (P13631 whole entry, looked up): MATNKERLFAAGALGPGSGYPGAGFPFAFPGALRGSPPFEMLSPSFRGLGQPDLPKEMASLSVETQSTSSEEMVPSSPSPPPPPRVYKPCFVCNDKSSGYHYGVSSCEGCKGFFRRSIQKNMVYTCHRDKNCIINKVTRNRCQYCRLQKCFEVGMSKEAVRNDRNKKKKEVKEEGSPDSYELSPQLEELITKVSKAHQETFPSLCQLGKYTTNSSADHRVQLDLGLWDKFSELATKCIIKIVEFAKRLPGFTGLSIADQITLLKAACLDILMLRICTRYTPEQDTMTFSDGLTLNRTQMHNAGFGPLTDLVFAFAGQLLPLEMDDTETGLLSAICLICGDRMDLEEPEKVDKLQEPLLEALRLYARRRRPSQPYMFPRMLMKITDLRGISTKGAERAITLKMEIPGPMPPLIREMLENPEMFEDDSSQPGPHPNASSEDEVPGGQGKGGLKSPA
Procedure, shortened: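 Transient transfection of HepG2 with multi-reporter constructs, then 24 h chemical treatment. Total RNA isolated, reverse-transcribed, PCR-amplified, fluorescently labelled and resolved by capillary electrophoresis; activity scored as mRNA induction versus DMSO.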

For CC(=O)OC(C)c1ccccc1 (stereo not given), the outcome [1] was “inactive”.
With CC(C)(C)NC(=O)[C@H]1CC[C@H]2[C@@H]3CC[C@H]4NC(=O)C=C[C@]4(C)[C@H]3CC[C@]12C the outcome [2] was “inactive” and the AC50 [3] was 19.8 µM (active).
COc1cc(C)ccc1O was tested, and the outcome [2] was “inactive”, the outcome [4] was “inactive” and the outcome [5] was “inactive”. The outcome [3] was “inactive”.
With C[Si]1(C)O[Si](C)(C)O[Si](C)(C)O[Si](C)(C)O[Si](C)(C)O1 the outcome [2] was “inactive”, the outcome [5] was “inactive” and the outcome [3] was “inactive”.
CCOC(=O)CC(=O)c1ccccc1 was tested, and the outcome [2] was “inactive”, the outcome [5] was “inactive” and the outcome [3] was “inactive”.
For COC(=O)[C@H](Cc1ccccc1)NC(=O)[C@@H](N)CC(=O)O (H-Asp-Phe-OMe), the outcome [1] was “inactive”, the outcome [4] was “inactive” and the outcome [5] was “inactive”. For the same molecule, the outcome [3] was “inactive” and the outcome [6] was “inactive”.
For C=CC(C)(O)CC/C=C(\C)CC (stereo not given), the outcome [2] was “inactive”, the outcome [4] was “inactive” and the outcome [5] was “inactive”. The AC50 [3] was 6.12 µM (active) and the outcome [6] was “inactive”.
For CC(C)c1cc(C(C)C)cc(C(C)C)c1, the outcome [2] was “inactive”, the outcome [4] was “inactive” and the outcome [5] was “inactive”. For the same molecule, the AC50 [3] was 26.9 µM (active).
CCC(=O)C1CC(C(C)C)CC=C1C (stereo not given) was tested, and the outcome [2] was “inactive”, the outcome [4] was “inactive” and the AC50 [5] was 58.3 µM (active). The AC50 [3] was 3.16 µM (active) and the outcome [6] was “inactive”.
For CC1=CP(=O)(c2ccccc2)CC1 (stereo not given), the outcome [2] was “inactive”, the outcome [4] was “inactive” and the outcome [6] was “inactive”.
With CC(C)(CO)C(O)C(=O)NCCCO (stereo not given) the outcome [2] was “inactive” and the outcome [5] was “inactive”.
In the case of C=C(C)C(=O)OCCOC(=O)C(=C)C, the outcome [2] is reported as “inactive”, the outcome [4] is reported as “inactive” and the AC50 [5] is reported as 62.2 µM (active). The outcome [6] was “inactive”.
For C=Cc1ccc(OC(C)=O)cc1, the outcome [2] was “inactive”, the outcome [5] was “inactive” and the outcome [3] was “inactive”.
In the case of CCCCOC(=O)C(C)CC (stereo not given), the outcome [2] is reported as “inactive” and the outcome [3] is reported as “inactive”.
With N#Cc1ccc(C2CCCc3cncn32)cc1 (stereo not given) the outcome [2] was “inactive”, the outcome [1] was “inactive” and the outcome [5] was “inactive”. For the same molecule, the outcome [6] was “inactive”.
In the case of CCCC/C=C/C=C\C=O, the outcome [2] is reported as “inactive” and the AC50 [5] is reported as 7.73 µM (active).
For CC(=O)OC1CCCCC1, the outcome [2] was “inactive”, the outcome [4] was “inactive” and the outcome [3] was “inactive”. The outcome [6] was “inactive”.
In the case of Cc1cc(=O)[nH]c(=O)[nH]1, the outcome [2] is reported as “inactive” and the outcome [3] is reported as “inactive”.
In the case of Cc1cccc(C(C)(C)C)c1O, the outcome [1] is reported as “inactive”, the outcome [4] is reported as “inactive” and the outcome [5] is reported as “inactive”. The AC50 [3] was 19.9 µM (active) and the outcome [6] was “inactive”.
With CC(C)C(=O)OCCOc1ccccc1 the outcome [2] was “inactive” and the outcome [5] was “inactive”.
In the case of Cc1cc(C)n(CO)n1, the outcome [2] is reported as “inactive”, the outcome [1] is reported as “inactive” and the outcome [5] is reported as “inactive”.
With CCCCC1CCC(=O)O1 (stereo not given) the outcome [1] was “inactive”, the outcome [4] was “inactive” and the outcome [5] was “inactive”. For the same molecule, the AC50 [3] was 41.4 µM (active) and the outcome [6] was “inactive”.
With CC(CC(C)C)=NO the outcome [2] was “inactive” and the outcome [4] was “inactive”.
With C=Cc1cccc(C)c1 the outcome [2] was “inactive”, the outcome [5] was “inactive” and the outcome [3] was “inactive”.
With CC(C)c1ccc(O)c(C(C)C)c1 the outcome [1] was “inactive”.
In the case of CC1CCC(=O)C1=O (stereo not given), the outcome [1] is reported as “inactive”.
